Only some compounds are listed: those with a hit (about 2.4% of all), similar ones and a draw of the others.
Pol eta inh-1: inhibitors of human DNA polymerase eta; Q9Y253; recombinant Pol eta, fluorescent DNA replication assay; Potency, µM (top dose mostly 114 µM), for inactives: at the top dose activity change, negative = inhibition, usual class: inhibitors; 390,000 tested, 1.2% active; also: % is scaled to controls: 0 for no effect and ±100 for the full control effect
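Fluorescent replication assay: 50 nM final substrate added after a 15 min room-temperature compound preincubation with 10 nM enzyme. Signal taken at 0 min and again at 10 min.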
Pol kappa inh-1: blocks human DNA polymerase kappa activity. AID 588579. Potency, µM (titrated, usually from 107 µM), for inactives: top-dose activity, negative = inhibition, usual class: inhibitors. Q9UBT6. 400,000 tested, 0.53% active. purified Pol kappa, fluorescent DNA synthesis assay, 10 min; also: % is scaled to controls: 0 for no effect and ±100 for the full control effect
Target sequence (Q9UBT6 whole entry, looked up): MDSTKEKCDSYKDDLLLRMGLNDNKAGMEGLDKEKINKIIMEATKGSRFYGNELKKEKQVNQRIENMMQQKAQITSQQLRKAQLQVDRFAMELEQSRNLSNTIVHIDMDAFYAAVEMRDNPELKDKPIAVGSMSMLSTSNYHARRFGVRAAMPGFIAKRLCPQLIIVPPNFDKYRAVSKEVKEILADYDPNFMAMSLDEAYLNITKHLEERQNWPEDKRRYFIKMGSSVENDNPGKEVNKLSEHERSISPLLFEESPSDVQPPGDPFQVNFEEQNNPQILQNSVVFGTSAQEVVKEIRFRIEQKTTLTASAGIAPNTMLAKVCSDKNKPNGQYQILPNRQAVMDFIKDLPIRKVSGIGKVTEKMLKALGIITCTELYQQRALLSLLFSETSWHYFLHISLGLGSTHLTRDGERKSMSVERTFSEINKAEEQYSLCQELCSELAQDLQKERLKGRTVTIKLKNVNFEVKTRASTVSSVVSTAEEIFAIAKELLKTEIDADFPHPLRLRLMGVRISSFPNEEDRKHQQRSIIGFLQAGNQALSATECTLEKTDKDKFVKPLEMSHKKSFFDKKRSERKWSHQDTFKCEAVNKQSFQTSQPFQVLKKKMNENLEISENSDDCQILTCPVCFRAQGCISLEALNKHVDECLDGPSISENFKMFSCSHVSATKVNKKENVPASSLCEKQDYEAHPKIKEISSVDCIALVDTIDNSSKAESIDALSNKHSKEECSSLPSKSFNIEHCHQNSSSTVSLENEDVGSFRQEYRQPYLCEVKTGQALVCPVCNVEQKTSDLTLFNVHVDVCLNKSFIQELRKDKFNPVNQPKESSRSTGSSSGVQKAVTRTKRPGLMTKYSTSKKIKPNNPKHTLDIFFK
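Readout: fluorescence, taken kinetically at 0 and 10 min. Conditions: 10 nM Pol kappa, 15 min RT compound preincubation, 50 nM substrate final. Controls: enzyme-free buffer wells.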
POLB inh: DNA polymerase beta (human) inhibition; P06746; Pol beta primer extension/strand displacement, fluorescence kinetic; Potency, µM (titrated, usually from 114 µM), without a hit: top-dose activity change, negative = inhibition, actives largely listed as inhibitors; 340,000 tested, 1.3% active; AID 485314; also: % is scaled to controls: 0 for no effect and ±100 for the full control effect
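Enzyme-only controls used 10 nM Pol beta; buffer lacking enzyme served as negative control. Compound preincubated 15 min, then 50 nM substrate added; 0 and 10 min reads at room temperature.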
Pol iota inh: blocks human DNA polymerase iota activity; Q9UNA4; Pol iota fluorescent replication assay, 10 min; Potency, µM (series often up to 115 µM), for inactives: at the top dose activity, negative = inhibition, actives largely listed as inhibitors; 390,000 tested, 1% active; AID 588590
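Pol iota at 10 nM preincubated 15 min with compounds at room temperature; reaction started with fluorescent substrate, 50 nM final. Fluorescence read kinetically at 0 and 10 min; buffer-only wells as negative control.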
FEN1 inh-1: human FEN1 inhibition; Potency, µM (titrated, usually from 114 µM), inactives show at the top dose activity change, negative = inhibition, usual class: inhibitors; 390,000 tested, 0.35% active; P39748; AID 588795; Recombinant FEN1 flap cleavage, fluorescence, 15 min; also: % is scaled to controls: 0 for no effect and ±100 for the full control effect; nearly all actives have a fitted effect of over 65% in size
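Recombinant FEN1 (10 nM) was preincubated with pin-transferred compounds for 15 min at room temperature, then flap DNA substrate (50 nM final) was added. Plates were read at 0 and 15 min, and normalized concentration–response data were fitted to a four-parameter Hill equation.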
WRN inhibitor: inhibitors of human WRN helicase | Potency, µM (doses to about 114 µM), inactives show top-dose activity change, negative = inhibition, actives largely listed as inhibitors | Q14191 | WRN helicase unwinding, fluorescent forked duplex, kinetic | 360,000 tested, 0.46% active; also: % is scaled to controls: 0 for no effect and ±100 for the full control effect; nearly all actives have a fitted effect of over 55% in size
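Enzyme (20 nM final) and test compound sit together 15 min at room temperature before substrate addition. Substrate is a single-forked duplex oligonucleotide (100 nM) labelled with fluorophore and quencher, with 2 mM ATP; helicase unwinding raises red fluorescence, read kinetically.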
PGK validate: validation of Trypanosoma brucei phosphoglycerate kinase inhibitors. 500 tested, 79% active. AID 686980. TbPGK coupled GAPDH assay, Kinase-Glo luminescence. shares compounds with Pol kappa inh-1. Potency, µM (top dose mostly 57.5 µM), inactives show top-dose activity change, negative = inhibition, most hits filed as inhibitors; also: % is scaled to controls: 0 for no effect and ±100 for the full control effect; nearly all actives have a fitted effect of over 65% in size
POLI cherry-pick: Human Pol iota inhibitor confirmatory assay; Potency, µM, actives largely listed as inhibitors; 1,500 tested, 77% active; shares compounds with Pol kappa inh-1; Pol iota primer extension, TAMRA/BHQ fluorescence
Pol kappa inh-2: confirmation of human DNA polymerase kappa inhibitors; purified Pol-kappa, fluorescent strand-displacement substrate; shares compounds with Pol eta inh-1; 920 tested, 76% active; Potency, µM, most hits filed as inhibitors
Pol eta inh-2: confirmation of human DNA polymerase eta inhibitors; shares compounds with Pol eta inh-1; 2,600 tested, 64% active; Pol eta primer extension, TAMRA/BHQ fluorescence, 10 min; Potency, µM, hits mostly inhibitors
FEN1 inh-2: confirmation of human FEN1 inhibitors; shares compounds with FEN1 inh-1; FEN1 flap cleavage, TAMRA/BHQ2 fluorogenic DNA substrate; Potency, µM, most hits filed as inhibitors; 880 tested, 79% active; AID 720498; also: nearly all actives have a fitted effect of over 60% in size
* marks the source's active call; other numbers are inactive results; ? = inconclusive; nt = no result given; ! = not confirmed by another sample; [ ] = remark or other dose. Calls follow the shape of the dose curve; as a rule, active = well fitted curve in the direction sought with a large enough effect; inconclusive = small, poorly fitted or top-dose-only effect, or another doubt; inactive = no such curve, though single readings can be large; an effect the other way counts as inactive or inconclusive. Potency is read from the fitted curve at half-maximal effect.

SMILES	Pol eta inh-1	Pol kappa inh-1	POLB inh	Pol iota inh	FEN1 inh-1	WRN inhibitor	POLI cherry-pick	Pol eta inh-2	FEN1 inh-2	others
COc1ccc(S(=O)(=O)Cc2ccc(C(=O)N3CCN(Cc4ccccc4)CC3)o2)cc1	-16%	0%	-20%	18%	-5%	1%	nt	nt	nt
O=C(COC(=O)c1ccc([N+](=O)[O-])o1)NC1CCS(=O)(=O)C1 (stereo unspecified)	45µM*	-16%	0%	63µM*	?	-19%[57.1 µM]	?	?	7.6*
O=S(=O)(O)c1cc(O)c2cc(Nc3ccccc3)ccc2c1	2.8µM*	32µM*	nt	3.2µM*	50µM*	11µM*	30*	17*	85*	PGK validate=9.2µM*;Pol kappa inh-2=3.4*
Oc1ccc(CNc2cccnc2)c2cccnc12	nt	nt	nt	nt	nt	nt	?	nt	38*
O=C(O)c1ccc(-n2cccc2/C=C2/NC(=O)N(c3cccc(Cl)c3)C2=O)cc1	3.5µM*	16µM*	2.2µM*	2µM*	40µM*	?	3.4*	9.5*	67*	PGK validate=5.8µM*
Nc1cccc2cc(S(=O)(=O)O)ccc12	4µM*	10µM*	nt	4µM*	8.9µM*	?	75*	27*	67*	Pol kappa inh-2=19*
COc1cc(NC(=O)CSc2nc3nc(C)c(Cc4ccccc4)c(C)n3n2)cc(OC)c1OC	-19%	-9%[60.1 µM]	24%	17%	-30%	nt	nt	nt	nt
O=C(O)C1OC(Oc2c(-c3ccc(O)c(O)c3)oc3cc(O)cc(O)c3c2=O)C(O)C(O)C1O (stereo unspecified)	6.3µM*	14µM*	8.9µM*	22µM*	11µM*	?	nt	nt	nt	PGK validate=10µM*
O=C(C[n+]1c2ccccc2cc2ccccc21)c1ccc(F)cc1	nt	0%	nt	57%	0%	nt	nt	nt	nt
CCC(=O)Nc1ccc(C(=O)COC(=O)c2nc3nccc(C)n3n2)cc1	3.5µM*	?	nt	4µM*	?	?	17*	27*	nt	Pol kappa inh-2=17*
COc1ccc(C2C=C3CNS(=O)(=O)C3CC2OC(=O)c2cccs2)cc1 (stereo unspecified)	nt	-19%	nt	-8%	-12%	nt	nt	nt	nt
CNc1c(Cl)cc(C=O)cc1Cl	nt	-18%	nt	-5%	-2%	nt	nt	nt	nt
O=C(O)c1cn(C2CC2)c2cc(N3CCN(S(=O)(=O)c4ccc5c(c4)OCCO5)CC3)c(F)cc2c1=O	79µM*	-4%	-8%	-23%	?	79µM*	27*	nt	43*
CCc1nn2c(=O)cc(COc3ccc(/C=C4\C(=N)N5N=C(C)SC5=NC4=O)cc3)nc2s1	7.1µM*	79µM*	35µM*	?	?	?	34*	48*	nt	Pol kappa inh-2=19*
O=C(N/N=C/c1ccc([N+](=O)[O-])s1)c1ccncc1	2%	-18%	-1%[57.1 µM]	?	-3%	-7%	nt	nt	nt
O=C(O)CCCCCNC(=O)/C=C/c1ccco1	3%	-17%	?	-16%	16%	-11%	nt	nt	nt
O=C(c1ccco1)N1CCN(c2ncccn2)CC1	-11%	2%	20%	-10%	-2%	7%	nt	nt	nt
CC(=O)C1CCC2C3CC=C4CC(SC(=N)N)CCC4(C)C3CCC12C (stereo unspecified)	1%	-11%	nt	6%	?	37%	nt	nt	?
O=C1c2ccccc2C(=O)c2c1ccc(O)c2O	?	?	nt	-19%	7.9µM*	?	?	76*	7.6*	PGK validate=?
COc1ccc(C(=O)Nc2ccc(-c3nc4ncccc4o3)cc2)cc1	5%	2%	20%	-1%	3%	nt	nt	nt	nt
COc1ccccc1NC(=O)N1CC=C(c2c[nH]c3ccccc23)CC1	nt	2%	4%	21%	-5%	nt	nt	nt	nt
O=C1c2ccc(Oc3cccc([N+](=O)[O-])c3)cc2C(=O)N1c1ccccn1	1%	-2%	-1%	-26%	-18%	4%	nt	nt	nt
COC(=O)C1=C[C@@H](C(=O)OC)C2C3=C(C(=O)[C@@]2(C)NC(=O)c2ccccc2)[C@H](C)n2c(=O)n(-c4ccccc4)c(=O)n2[C@@H]3C1 (stereo partly specified)	nt	2%	nt	-15%	-4%	nt	nt	nt	nt
O=C(O)c1cc(O)c2c(c1)C(=O)c1cccc(O)c1C2=O	50µM*	50µM*	11µM*	40µM*	?	27µM*	67*	76*	4.3*	Pol kappa inh-2=47*
CCSC1=N/C(=C\c2ccc(-c3ccccc3[N+](=O)[O-])o2)C(=O)S1	-5%	1%	-16%	6%	-3%	-15%	nt	nt	nt
Cc1cc2oc(=O)c(CC(=O)NCCc3ccccc3F)c(C)c2c2occ(C(C)(C)C)c12	-20%	5%	22%	37%	3%	nt	nt	nt	nt
NS(=O)(=O)c1ccc(N/N=C/c2ccc(O)c(O)c2O)c([N+](=O)[O-])c1	2.5µM*	10µM*	1.3µM*	2.8µM*	10µM*	?	17*	15*	15*
Cc1ccc(NC(=O)CN2C(=O)N/C(=C\c3cccn3-c3cccc(-c4nn[nH]n4)c3)C2=O)cc1	nt	nt	nt	nt	nt	nt	27*	76*	67*	Pol kappa inh-2=21*
C#CCOCCOCCOCCNc1nc(N2CCN(C(=O)CCCCCCCCCCNC(=O)Cn3cc(CCCCCN)nn3)CC2)nc(N2CCN(C(=O)CCCCCCCCCCNC(=O)[C@@H](CCC(=O)O)n3cc(CCCCCN)nn3)CC2)n1	-15%	16%	nt	?	7%	0%	nt	nt	nt
CCCn1ccc2c(OCC(=O)Nc3ccccc3C(=O)OCC)cccc2c1=O	-20%	-6%[60.1 µM]	?	24%	-3%	nt	nt	nt	nt
